Some test systems named below: HCT-15 colon; HT29 colon; SNB-75 CNS; SNB-19 CNS; U251 CNS; PC-3 prostate; SK-MEL-5 melanoma; UACC-62 melanoma; LOX IMVI melanoma; SK-MEL-28 melanoma.
Assay in all cases: NCI-60 one-dose screen, 48 h (100 = growth as untreated, 0 = no growth, -100 = all killed)
Common to all, as to conditions: 10 µM unless noted

Compounds without any hit were thinned out: in the full panel of roughly 83,000, 20% have a hit.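 Growth was measured after 48 h exposure to one concentration of compound in 96-well plates. Values under 10 count as active.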 Unmarked numbers belong to inactive results. Activity calls are given as the source filed them.

Take `COc1cccc2cc(N(C)c3ncnc4ccccc34)ccc12`: the growth in the assay on HCT-15 colon was 11.1%; with HT29 colon, 2.77% (active); in the assay with SNB-75 CNS, 34.8%; in the assay with SNB-19 CNS, 31.8%; in the assay on U251 CNS it was 11%; in the assay on PC-3 prostate it was 5.88% (active). The growth was -32.4% (active) with SK-MEL-5 melanoma, 23.4% in the assay on UACC-62 melanoma, 15.5% in the assay on LOX IMVI melanoma and 33.3% in the assay on SK-MEL-28 melanoma.
Consider `Cc1cc2nc(C(Cl)Cl)nc(-c3ccccc3)n2n1`, for which the growth in the assay with HCT-15 colon is 41.2%; in the assay with HT29 colon it was 12.6%; in the assay with SNB-75 CNS, -4.36% (active); in the assay on SNB-19 CNS, 62.7%; in the assay with U251 CNS, 36%; in the assay on PC-3 prostate it was 65.1%. Further, the growth in the assay on SK-MEL-5 melanoma is 94.4%; in the assay with UACC-62 melanoma it was 88.9%; with LOX IMVI melanoma, 75.1%; in the assay on SK-MEL-28 melanoma it was 85.1%.
For `Nc1ncc(-c2ccc3ncnc(N4CCc5ccc(Cl)cc54)c3c2)cn1`, the growth in the assay with HCT-15 colon is 7.19% (active); with HT29 colon, 1.74% (active); in the assay with SNB-75 CNS, -11.6% (active); in the assay on SNB-19 CNS, 14.1%; in the assay on U251 CNS, 9.31% (active); in the assay with PC-3 prostate, 8.82% (active). Further, the growth was -52.2% (active) with SK-MEL-5 melanoma, -23.6% (active) in the assay with UACC-62 melanoma, 1.27% (active) with LOX IMVI melanoma and -6.35% (active) in the assay with SK-MEL-28 melanoma.
As to `COc1cccc2cc(N(C)c3nc(C)nc4c3CCC4)ccc12`, the growth was 8.06% (active) with HCT-15 colon; 2.44% (active) in the assay on HT29 colon; 30.5% in the assay with SNB-75 CNS; 30.4% in the assay with SNB-19 CNS; 5.05% (active) in the assay on U251 CNS; 9.9% (active) in the assay with PC-3 prostate. Besides, the growth is -35.5% (active) in the assay on SK-MEL-5 melanoma, 20.3% with UACC-62 melanoma, 19.3% in the assay with LOX IMVI melanoma and 70.7% with SK-MEL-28 melanoma.
As for `COc1cccc(-c2cc(-c3ccc(Nc4nc(Nc5ccc(Cl)cc5)nc(Nc5ccc(Cl)cc5)n4)cc3)nc(N)c2C#N)c1`, the growth with HCT-15 colon was 22.8%; in the assay with HT29 colon it was 16.8%; in the assay on SNB-75 CNS it was 65.9%; with SNB-19 CNS it was 106%; in the assay on U251 CNS it was 3.83% (active); in the assay on PC-3 prostate it was -5.44% (active). The growth in the assay on SK-MEL-5 melanoma is 13%; in the assay with UACC-62 melanoma it was 76.4%; in the assay with LOX IMVI melanoma, -33.6% (active); with SK-MEL-28 melanoma it was -59.7% (active).
Regarding `CC(C)CCc1nc2ccc(NCc3ccc(OCCN4CCC(C)CC4)cc3)cc2[nH]1`, the growth in the assay on HCT-15 colon was 67.4%; in the assay with HT29 colon it was 40.3%; with SNB-75 CNS it was 90.8%; in the assay on SNB-19 CNS, 88.6%; in the assay with U251 CNS, 71.6%; in the assay on PC-3 prostate, 61.4%. The growth was 84.9% in the assay with SK-MEL-5 melanoma, 82.5% in the assay on UACC-62 melanoma, 59.6% in the assay on LOX IMVI melanoma and 75.7% in the assay with SK-MEL-28 melanoma.
Regarding `CO[C@]12C=C/C(=C(/C(=O)OCc3cccnc3)C(=O)CCCCCCCC[C@]3(OC)C=C/C(=C(/C(=O)OCc4cccnc4)C(=O)CCCCCCCC1)O3)O2`, the growth is -78.5% (active) in the assay with HCT-15 colon; -32.3% (active) in the assay on HT29 colon; -79.6% (active) with SNB-75 CNS; -90.5% (active) in the assay with SNB-19 CNS; -64.2% (active) in the assay with U251 CNS; -51.6% (active) in the assay with PC-3 prostate. For the same molecule, the growth in the assay on SK-MEL-5 melanoma is -92.9% (active); in the assay with UACC-62 melanoma, -82.5% (active); with LOX IMVI melanoma, -82.3% (active); in the assay with SK-MEL-28 melanoma, -86.3% (active).
`O=C(O)CCCN1C(=O)CSC1=S`: the growth in the assay with HCT-15 colon is 94.3%; in the assay on HT29 colon, 108%; with SNB-75 CNS, 85.6%; in the assay on SNB-19 CNS, 102%; in the assay on U251 CNS it was 108%; in the assay on PC-3 prostate, 95.3%. The growth in the assay on SK-MEL-5 melanoma is 101%; in the assay with UACC-62 melanoma it was 96.2%; in the assay with LOX IMVI melanoma it was 94.7%; in the assay on SK-MEL-28 melanoma, 105%.
For `O=C(NCCN1CCOCC1)c1cncnc1Nc1ccc2c(ccn2Cc2ccccn2)c1`, the growth with HCT-15 colon was 105%; in the assay with HT29 colon, 102%; in the assay on SNB-75 CNS, 82.4%; with SNB-19 CNS, 95.5%; in the assay with U251 CNS, 99.7%; with PC-3 prostate, 101%. In addition, the growth with SK-MEL-5 melanoma was 101%; in the assay with UACC-62 melanoma, 94.6%; in the assay with LOX IMVI melanoma, 101%; with SK-MEL-28 melanoma, 108%.
As to `CCCCCCCCNC(=O)[C@@H](N)CSCOC(C)=O`, the growth is 99.5% in the assay on HCT-15 colon; 89.4% with HT29 colon; -17.3% (active) in the assay on SNB-75 CNS; 90.8% in the assay with SNB-19 CNS; 102% in the assay on U251 CNS; 75.9% with PC-3 prostate. For the same molecule, the growth in the assay on SK-MEL-5 melanoma was 48.7%; in the assay with UACC-62 melanoma it was 70%; in the assay with LOX IMVI melanoma it was 44.4%; in the assay on SK-MEL-28 melanoma it was 99.6%.
For `Nc1ncc(-c2ccc3ncnc(N4CCc5cc(F)c(Cl)cc54)c3c2)cc1C=O`, the growth is 26.5% in the assay with HCT-15 colon; 16.4% in the assay on HT29 colon; -38.3% (active) in the assay with SNB-75 CNS; 37% in the assay on SNB-19 CNS; 48.5% in the assay on U251 CNS; 20.1% with PC-3 prostate. Moreover, the growth is 2.88% (active) in the assay on SK-MEL-5 melanoma, -17.2% (active) in the assay on UACC-62 melanoma, 19.2% with LOX IMVI melanoma and 10.2% with SK-MEL-28 melanoma.

Source of the values: PubChem BioAssay (NCI).
